High-throughput results: PubChem, several laboratories
TRPM1 prom inh = inhibitors of MITF-dependent TRPM1 promoter reporter, primary screen, cell-based, SK-MEL-5, single point, luciferase | inhibition, % at 12.5 µM | actives 0.83% (n = 330,000) | AID 488899, 2010 | SK-MEL-5 TRPM1 promoter luciferase, 24 h;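 active = mean inhibition across replicates of 60% or more, whatever share of single replicates reaches that level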
TWEAK Fn14 block = inhibitors of TWEAK-Fn14 signaling, primary screen, luciferase reporter cells, uHTS; TWEAK-stimulated Fn14 reporter cells, luciferase luminescence, 8 h; inhibition, % at 10 µM; actives 2% (n = 360,000); in the data active = inhibition above about 50%
LMP1 NFkB inh = EBV LMP1-driven NF-kappaB luciferase reporter inhibitors, primary screen, cell-based, luminescence, single point; LMP1-induced NF-kappaB luciferase reporter cells; inhibition, % at 12.5 µM; actives 0.69% (n = 350,000); in the data active = inhibition above about 41%
TROY signal inh = inhibitors of TROY-driven NF-kB signaling, primary screen, Q293 LMP1-TROYcd cells, NF-kB luciferase, uHTS; Q293 LMP1-TROYcd NF-kB luciferase reporter, 4 h; inhibition, % at 10 µM; actives 0.98% (n = 360,000);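 active = compounds whose plate-normalised and pattern-corrected inhibition of the luciferase reporter signal at the single screening dose is 50% or more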
Shn3 inh set2 = reduction of Shn3 3'UTR firefly luciferase signal, primary screen, Schnurri-3 inhibitor project, cell-based, Clone20 osteoblasts, set 2; actives 0.52% (n = 360,000); inhibition, % at 12.5 µM; AID 588674, 2011; Clone20 osteoblast Shn3 3'UTR firefly luciferase, 24 h;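 active = mean inhibition of at least 75% with every replicate also reaching 75%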
HIF-2a inh = HIF-2a reporter inhibitors, primary screen, luminescence, 786-0 RCC cells. 786-0 RCC cells HIF-2a reporter, luciferase luminescence, overnight. inhibition, % at 18.8 µM. actives 0.72% (n = 360,000);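 active = inhibition of the luminescence signal of 40% or more relative to plate controls, in a single-dose primary screen at 18.75 µM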
Each line names hits and unclear results; the compound was inactive in the other large screens. Sampled rows, rich in hits. Any-hit rate of the full collection: about 3.4%.

COc1ccc(-c2csc(NC(=O)c3c(OC)cccc3OC)n2)cc1	none
CN(C)S(=O)(=O)c1cccc(NC(=O)c2ccc(COc3ccccc3)cc2)c1	TWEAK Fn14 block 90, TROY signal inh 58
CCC1Nc2ncnc(N3CCCCC3)c2N(Cc2ccc(OC)cc2)C1=O (stereo unspecified)	none
O=C1CC(N(CCc2ccccc2)C(=S)Nc2ccccc2)C(=O)N1c1ccc(Br)cc1 (stereo unspecified)	TWEAK Fn14 block 79
CCc1ccc(OCC(=O)NC(NC(=S)Nc2ccc(Cl)cc2)C(Cl)(Cl)Cl)cc1 (stereo unspecified)	TWEAK Fn14 block 72, Shn3 inh set2 86
O=C(O)C1CC=CCC1C(=O)Nc1ccc2c(c1)OCCO2 (stereo unspecified)	TWEAK Fn14 block 79, TROY signal inh 59
O=C(CCCC(=O)Nc1cccc(Br)c1)N/N=C/c1cc([N+](=O)[O-])ccc1O	none
COc1ccc(OC)c(-c2cc(C3CCN(c4cc(Cl)nc(N)n4)CC3)[nH]n2)c1	TWEAK Fn14 block 67, TROY signal inh 53
CCN(C(=O)COC(=O)C(c1ccccc1)c1ccccc1)c1c(N)n(Cc2ccccc2)c(=O)[nH]c1=O	none (no result: TRPM1 prom inh)
COC(=O)c1cc(NC(=O)/C=C/c2ccc3c(c2)OCO3)cc(C(=O)OC)c1	none
CC(=O)c1ccc(S(=O)(=O)Nc2ccc(C(=O)NCCCn3ccnc3)cc2)cc1	none
CCNC(=O)C1(C)CCN(C(=O)c2ccccc2OC)C1 (stereo unspecified)	none (no result: TRPM1 prom inh, LMP1 NFkB inh)
CC(=O)N1CCC(C(=O)N2c3ccccc3N=C(c3ccc4c(c3)OCO4)C2C(=O)NCc2ccccc2)CC1 (stereo unspecified)	none (no result: TRPM1 prom inh, TWEAK Fn14 block, LMP1 NFkB inh, TROY signal inh, Shn3 inh set2)
CCOC(=O)c1c(-c2ccc(OC)cc2)csc1NC(=O)CCN1CCOCC1	none
O=C(NCCCN1CCCC1)c1ccc2c(c1)N(Cc1ccccc1F)C(=O)c1ccccc1S2(=O)=O	none
O=C1NC(=S)S/C1=C\c1cc2ccccc2nc1N1CCCCC1	TROY signal inh 59 (no result: Shn3 inh set2)
CCc1sc(C(=O)Nc2ccc(OC)c(S(=O)(=O)N3CCOCC3)c2)cc1C	none (no result: TRPM1 prom inh)
Cc1sc(NC(=O)/C=C/c2ccc3c(c2)OCO3)nc1-c1ccccc1	TWEAK Fn14 block 88.5
C=CCN(c1ccccc1OC)S(=O)(=O)c1cccc(C(=O)OCC(=O)c2c(N)n(C)c(=O)n(C)c2=O)c1	none
CCC(=O)Nc1nc2ccc3sc(C)nc3c2s1	TWEAK Fn14 block 69
COc1ccc(-c2ccn(-c3cccc(F)n3)n2)cc1	TWEAK Fn14 block 56
COc1ccc(C(=O)c2c(C(F)(F)F)oc3c2C(=O)c2ccccc2C3=O)cc1OC	TRPM1 prom inh 90, TWEAK Fn14 block 58, TROY signal inh 51, Shn3 inh set2 89
Cc1ccccc1NC(=O)C1CCCN1S(=O)(=O)c1ccccc1C(F)(F)F (stereo unspecified)	none
O=C(O)c1cccc(COc2ccc3c(c2)CCC3)c1	TRPM1 prom inh 95.7, LMP1 NFkB inh 84.6, HIF-2a inh 88.2
Cc1cc(NC(=O)Cn2c(=O)oc3ccccc32)no1	none
CCOC(=O)c1cccc(N2C(=O)C3C(C2=O)C2C=CC3C23CC3)c1 (stereo unspecified)	TWEAK Fn14 block 89 (no result: TROY signal inh)
COc1cc(/C=N/NC(=O)CSc2cc(C)c(Br)cc2C)ccc1O	none
Cc1oc2c(c1C(=O)O)C(=O)c1ccccc1C2=O	none
CC(C)(C)NC(=O)NC(=O)CN1CCN(c2ccc(O)cc2)CC1	Shn3 inh set2 87
COc1ccc(C(=O)NCCC2=CCCCC2)cc1OC	none
Cc1cccc(OCc2nnc(SCC(=O)NCc3ccc4c(c3)OCO4)o2)c1	none (no result: TRPM1 prom inh)
Cc1[nH]n(-c2ccccc2)c(=O)c1N=Nc1ccccc1C(=O)O	none
CC12CCC(=O)N1C(C(=O)NCCc1ccc(S(N)(=O)=O)cc1)CS2 (stereo unspecified)	none
CCOC(=O)Sc1nc2ncncc2[nH]1	none
COC(=O)[C@]12CCCCC=C1N(CCc1ccc(OC)c(OC)c1)C(=O)[C@H](CC(=O)N1CCN(C(=O)c3ccco3)CC1)C2	none (no result: TRPM1 prom inh, TWEAK Fn14 block, LMP1 NFkB inh, TROY signal inh, Shn3 inh set2)
CCc1noc(C)c1C(=O)N(C)CC(=O)Nc1cccc(OC)c1	LMP1 NFkB inh 67.6 (no result: TRPM1 prom inh)
CN(C)/C=C/C(=O)c1ccc2noc(-c3ccccc3)c2c1	LMP1 NFkB inh 60
